Experimental data: PubChem BioAssay AID602163 (The Scripps Research Institute Molecular Screening Center, 2012)
“And” between values parts separate entries of the source, which are not always exact repeats. Identical values can stand only once. Out of some 360,000 compounds screened, about 1,100 (0.31%) were called active. Shown is part of a subset that was picked to be rich in actives. A number with no mark means an inactive call. Rule as the data show it: active = activation above about 7.5%; inactive = the rest.

tested on: Methionine sulfoxide reductase A (Bos taurus); test: bovine MsrA enzyme activators, primary screen, biochemical, absorbance, HTS (AID 602163); conditions: purified bovine MsrA, absorbance read-out; at 10.6 µM; active compounds read high;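 also: 0% = vehicle and 100% = reference activator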

Structure (SMILES)	activation
CCOc1ccc2nc(N3CCCN(C(=O)Nc4ccccc4C)CC3)c(C#N)cc2c1	-1.05%
CCOC(=O)c1cc(-c2sc(NC(=O)c3ccccc3)nc2C)n(CCO)n1	-3.15%
Nc1[nH]c(=S)nc2nc(-c3ccccc3)c(-c3ccccc3)nc12	4.05%
Cn1sc(NC(=O)c2ccccc2)nc1=O	14.9% (active)
CCOCCCNCc1ccc(OCc2ccc(F)cc2)c(OC)c1	-0.52%
Cc1ccc(COC(=O)CN2C(=O)NC3(CCCC3)C2=O)cc1	10.9% (active)
CCc1cc2c(=O)n(-c3ccccc3)c(SCC(=O)O)nc2s1	-3.91%
Cn1nnnc1SCC(=O)N1CCN(C(c2ccccc2)c2ccccc2)CC1	-4.74%
COc1cc(NC(=O)COC(=O)c2ccc([N+](=O)[O-])s2)cc(OC)c1OC	10.6% (active)
CC(=O)Nc1ccc(NC(=O)C2CCCN(S(=O)(=O)c3ccc(Cl)cc3)C2)cc1 (centres undefined)	-1.47%
CC1=NNC(=O)C1CCC(=O)N/N=C\c1cccc(Cl)c1 (centres undefined)	-5.62%
CC1(C)SC2C(NC(=O)COc3ccccc3)C(=O)N2C1C(=O)O (centres undefined)	-2.47% and -3.56%
CCN(CC)CCCC(C)n1c2nc(=O)[nH]c(=O)c-2nc2cc(Cl)ccc21 (centres undefined)	11.7% (active)
CCOC(=O)c1cc(-c2ccccc2C)n(Cc2cc(C)no2)n1	-2.88%
COc1ccc2nc(N3CCCC(O)C3)c(C#N)cc2c1 (centres undefined)	19.6% (active)
COc1ccc(OC)c(NC(=O)COC(=O)Cc2ccsc2)c1	-3.82%
CCOC(=O)C(C)n1cnc2c(nnn2-c2cccc(OC)c2)c1=O (centres undefined)	-0.63%
COc1ccc(Cl)cc1NS(=O)(=O)c1cccc(C(=O)NCC2CCCO2)c1 (centres undefined)	8.29% (active)
Cc1cc(=O)oc2c1ccc1ccccc12	-2.71%
COC(=O)c1ccc(NC(=O)CSc2nnc(Cc3cccn3C)n2-c2ccc(F)cc2)cc1	-0.87%
NC(N)=Nc1nc2ccc(Br)cc2c(=O)[nH]1	-1.23%
O=C(c1ccco1)N1CCN(C(=S)Nc2cc(F)cc(F)c2)CC1	-6.94%

Structure (SMILES)	activation
FC(F)(F)C1CCCN(c2nsc3ccccc23)C1 (centres undefined)	13% (active)
CN1CCN(Cc2c(C(=O)N3CCc4ccccc4C3)nc3ccc(Cl)cn23)CC1	-13%
COc1ccc(C2=NN(C(=O)CSc3nc(=O)n4ccc(C)cc4n3)C(c3ccc(C)cc3)C2)cc1 (centres undefined)	-4.23%
O=C(NCCCN1CCOCC1)c1cnn2c(-c3ccccc3)cc(-c3ccccc3)nc12	0.61%
COC(=O)C1[C@H]2SC(C)(C)C(C(=O)OC)N2C(=O)N1Cc1nc2ccccc2s1 (some centres undefined)	-2.77%
CC[C@]1(O)C[C@@H]2CN(CCc3c([nH]c4ccccc34)[C@@](C(=O)OC)(c3cc4c(cc3OC)N(C)[C@H]3[C@@](O)(C(=O)OC)[C@H](OC(C)=O)[C@]5(CC)C=CCN6CC[C@]43[C@@H]65)C2)C1	-0.23%
COc1cccc(CNCCc2c[nH]c3ccccc23)c1OCc1ccccc1F	7.97% (active)
CCCc1c(C)nc2c(Br)cccc2c1Cl	-2.47%
COc1ccc(C(=O)OCC(=O)Nc2ccc3[nH]c(=O)[nH]c3c2)c(OC)c1OC	1.62%
COC(=O)c1scc(S(=O)(=O)C(C)(C)C)c1-n1cccc1	-1.27%
c1ccc(CNCc2ccc(CNCc3ccccc3)cc2)cc1	-4.45%
FC(F)(F)c1ccc(-n2cn[nH]c2=S)cc1	4.3%
CCCN(CC(=O)Nc1ccccc1C)C(=O)c1cc(=O)[nH]c2ccccc12	-8.69%
C=CCN1C(=O)C2(OCCCO2)c2cccc(Cl)c21	-1.83%
CCOc1ccccc1OCCCNCc1ccccc1	8.23% (active)
O=C(CCN1CCN(c2ccccc2)CC1)NNC(=S)Nc1ccccc1	12.7% (active)
CC(C)(C)C(=O)CCN1C(=O)C2(OCCO2)c2ccccc21	10.5% (active)
CCCCNC(=O)C1(c2ccc(OC)cc2)CCOCC1	2.44%
COc1ccc(C2C(C(C)=O)=C(O)C(=O)N2c2nccs2)cc1 (centres undefined)	-4.03%
CCOC(=O)C1CCN(C(=O)C2CCN(S(=O)(=O)c3c(C)noc3C)CC2)CC1	-0.14%
COc1ccc(Cl)cc1NS(=O)(=O)c1cccc(C(=O)NC2CCC(O)CC2)c1 (centres undefined)	-0.8%
O=C(Cc1ccc(F)cc1)NC1CCCC1	-5.09%

Structure (SMILES)	activation
CC(C)COC(=O)n1c(=O)oc2ccc(S(=O)(=O)N3CCCCC3)cc21	-0.43%
COc1ccc(C(CNC(=O)CSc2ccccc2)N2CCOCC2)cc1 (centres undefined)	-2.38%
c1ccc(CN=C2Nc3ccccc3CS2)nc1	-3.81%
COc1ccc(NC(=O)NCc2ccc3c(c2)OCO3)c(OC)c1	-3.53%
COc1cc(C(=O)OCC(=O)NC23CC4CC(CC(C4)C2)C3)cc(OC)c1OC	-1.08%
C/C=C/C(=O)OCC(=O)Nc1ccc(F)cc1Cl	-7.53%
CC(=O)C1=C(O)C(=O)N(c2ccc(Br)cc2)C1c1ccc([N+](=O)[O-])cc1 (centres undefined)	-4.41%
CC(C)CCNC(=O)C1CCC(CNc2c(N3CCC(C)CC3)c(=O)c2=O)CC1 (centres undefined)	-7.85%
S=c1[nH]nc(NCCc2ccccc2)s1	10.4% (active)
O=c1onc(-c2cccs2)n1Cc1ccccc1	-2.25%
CCC(C)N1C(=O)S/C(=C/c2ccc(Sc3nc4ccccc4[nH]3)o2)C1=O (centres undefined)	-7.08%
CC1=NNC(=O)C1CCC(=O)N/N=C(\C)c1ccc(Cl)cc1 (centres undefined)	19.6% (active)
COc1cc(OC)c(C(=O)NCc2ccc3c(c2)OCO3)cc1OC	9.15% (active)
S=c1[nH]nc(Nc2ccccc2)s1	3.66%
O=C(NCCOc1ccccc1)N1[C@H]2CC[C@@H]1C=C(c1ccc(F)cc1OCc1ccccc1)C2	-0.63%
COc1ccc(N2CCN(S(=O)(=O)c3cc4c5c(c3)C(C)C(=O)N5CCC4)CC2)cc1 (centres undefined)	0.45%
CCCCNC(=O)OCCSCCS(=O)(=O)c1ccc(Cl)cc1	-0.48%
COc1ccc(/C=C/C2=CC(C)(C)NC(=S)N2)c(OC)c1	-3.37%
CN1C(=O)c2ccccc2C(C(=O)NCCCN2CCCC2)C1c1c[nH]c2ccccc12 (centres undefined)	-1.12%
COc1ccccc1NC(=O)CCN1CCN(c2ccc(Cl)cc2)CC1	-3.09%
CCC(C)CCN1CCN=C1N(C)C (centres undefined)	-6.93%
CCOc1ccc(C(C)=O)cc1COC(=O)CN1C(=O)NC2(CCCC2)C1=O	-2.45%

Structure (SMILES)	activation
CC(NS(=O)(=O)c1ccccc1)c1n[nH]c(=S)n1-c1ccccc1 (centres undefined)	-0.57%
COc1ccccc1C(=O)Nc1ccc(OCC(=O)N2CCCCC2)cc1	-2.88%
O=C(CN1CCN(c2ccc(O)cc2)CC1)Nc1ccc(-c2ccccc2)cc1	-3.19%
C=CCn1c(SCC(=O)c2c(N)n(C)c(=O)n(C)c2=O)nc2sc(CC)cc2c1=O	8.63% (active)
CC(=O)c1ccc(-n2nnnc2SCC(=O)N2CCN(C(=O)c3ccco3)CC2)cc1	-6.56%
CN1CCN(c2ccc(CNS(=O)(=O)c3cccc(F)c3)cc2)CC1	-2.8%
O=c1oc2ccc(C#CC3(O)CCCCC3)cc2cc1-n1cc(-c2ccsc2)nn1	-0.09%
Oc1cc(O)c2c(c1)OC(c1ccc(O)c(O)c1)C(O)C2 (centres undefined)	-3.17%
CCOc1cccc(-n2nnnc2-c2ccc(OC)cc2)c1	15.8% (active)
C=C(C)C1CC=C(C)/C(=N\NC(=O)CNc2ccccc2OC)C1 (centres undefined)	-4.34%
CCCNCc1cc(OCC)c(OCC(=O)Nc2ccccc2)cc1Br	-1.95%
Nc1cc(OC(=O)c2ccccc2Br)nn1S(=O)(=O)c1ccccc1	-3.8%
O=S1(=O)C=C(SCCN2CCCC2)c2ccccc21	3.43%
CC(C)(C)N1C(=O)c2c(C(=O)OCc3ccccc3)[nH]c(-c3ccccc3)c2C1=O	-2.85%
COC(=O)C1CCN(C(=O)COC(=O)c2cc(S(=O)(=O)N3CCOCC3)ccc2C)CC1	-0.23%
Cn1c(CCCOc2ccc(Cl)cc2Cl)n[nH]c1=S	-3.29%
Cc1ccccc1NC(=O)c1nn(-c2ccc(F)c(F)c2)ccc1=O	0.66%
COc1ccc(C(CNC(=O)c2cc3c(s2)CCCC3)N2CCOCC2)cc1 (centres undefined)	9.37% (active)
CSC1=NC2(C)CCCCC2C12C=CC(=O)C=C2 (centres undefined)	-3.42%
C[C@H](NC(=O)c1ccccc1Cl)C(=O)OCC(=O)N1CCN(c2ccccc2)CC1	1.01%
S=c1[nH]nc2c3c4c(sc3ncn12)CCCC4	12.9% (active)
CCn1c(SCC(=O)Nc2cc(C)ccc2C)nnc1-c1cnccn1	-14%

Structure (SMILES)	activation
Cc1nc(NNC(=O)c2ccccc2)cc(-c2ccccc2)n1	1.76%
COc1cccc(/C=C/C(=O)OCC(=O)N2CCN(c3ccccc3)CC2)c1	-1.19%
O=C(OCC(=O)N1CCc2ccccc21)C1CCCN1S(=O)(=O)c1ccc(Cl)cc1 (centres undefined)	-1.01%
COc1ccccc1-n1c(C)nc2cc(C(=O)NCc3ccc4c(c3)OCO4)ccc21	-1.98%
O=C(O)Cc1ccc(NC(=O)C2CCCCC2C(=O)O)cc1 (centres undefined)	8.45% (active)
COC(=O)c1c(C)cc(O)c(C)c1O	3.54%
O=C(CC1(O)C(=O)N(CN2CCOCC2)c2ccccc21)c1ccccc1 (centres undefined)	-7.26%
CCOc1ccc(CCNC(=O)COC(=O)C2CCN(S(=O)(=O)c3ccccc3)CC2)cc1OCC	-3.79%
Cc1ccc(SCC(=O)c2cc(C)c(OC(=S)N(C)C)c(C)c2)cc1	1.83%
Cc1cccc(NC(=O)CSc2nnc(CCCCCNC(=O)OC(C)(C)C)o2)c1C	-0.45%
S=c1nccc(-c2cc(Cl)sc2Cl)[nH]1	-10.9%
Cc1[nH]c(C)c(S(=O)(=O)N2CCN(c3cccc(C(F)(F)F)c3)CC2)c1C(=O)N1CCCC1	-2.75%
CCn1c(C)nc2c1C(=O)c1ccccc1C2=O	6.51%
O=C(Cc1ccc(NC(=O)C2CCCN(C(=O)C3CCCCC3)C2)cc1)Nc1cccc(C(=O)N2CCCCC2)c1 (centres undefined)	8.7% (active)
COC(C/C=C/C(=O)[C@@H](C)OCc1ccccc1)OC	5.11%
O=C1Oc2ccccc2C(=O)/C1=C/c1ccccc1O	-0.91%
NC(=O)COc1ccc(/C=N/NC(=O)C2CCCN2S(=O)(=O)c2ccc(Cl)cc2)cc1 (centres undefined)	8.7% (active)
Cn1nnnc1SCC(=O)Nc1cccc(S(=O)(=O)N2CCCCC2)c1	-4.48%
Cc1ccc(C(=O)COC(=O)CCN2C(=O)C3C4CC(C(Br)C4Br)C3C2=O)cc1 (centres undefined)	-3.01%
O=C(NCc1ccccc1)C1c2ccccc2OCC(=O)N1CCCN1CCOCC1 (centres undefined)	-2.2%
O=C(NC1CCN(C(=S)Nc2ccc(Cl)cc2)CC1)C1CCCCC1	-9.13%
